Measured values: PubChem BioAssay
Calls of active or inactive are those of the source.

Experiments:
[1] = system: Plasmodium falciparum Sir2 (PF13_0152, Sir2A); experiment: pfSir2 binders on small-molecule microarrays, primary screen, biochemical, small-molecule microarray, 635 nm fluorescence (AID 1098); conditions: small-molecule microarray binding, fluorescence 635 nm; higher = more signal;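 note: score merges spot fluorescence intensity with its signal-to-noise ratio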
[2] = small-molecule microarray binders of probe aDKK1, primary screen, biochemical, biotinylated probe, 635/667 nm fluorescence (AID 1099); conditions: higher = more signal;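 note: score merges 667nm spot fluorescence with signal to noise across triplicate slides; reference of the scale not given here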
[3] = small-molecule microarray binders of probe aCHRDL2, primary screen, biochemical, biotinylated probe, 635/667 nm fluorescence (AID 1100); conditions: higher = more signal
[4] = splicing luciferase reporter signal modulators, primary screen, spliceosome inhibition project, cell-based, HEK293, splice +/- reporter (AID 1101); conditions: luminescence, 24 h, higher = more signal, called active from +8 up or from −8 down;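 note: HEK293 cells carrying a splicing-competent luciferase reporter gene; test concentration not given here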
[5] = target: Fibroblast growth factor 10 (Homo sapiens) (UniProt O15520); experiment: FGF10 binders on small-molecule microarrays, primary screen, biochemical, small-molecule microarray, 635 nm fluorescence (AID 1102); conditions: FGF10 binding, fluorescence 635 nm, higher = more signal
[6] = system: glycogen synthase kinase-3 (GSK3A per assay name; protocol says GSK3B); experiment: GSK3 binders on small-molecule microarrays, primary screen, biochemical, small-molecule microarray, 635 nm fluorescence, GSK3A (AID 1103); conditions: small-molecule microarray binding, fluorescence 635 nm; higher = more signal; note: the record names both GSK3A and GSK3B
[7] = target: Epidermal growth factor receptor (Homo sapiens) (UniProt P00533); experiment: EGFR binders on small-molecule microarrays, primary screen, biochemical, small-molecule microarray, 635 nm fluorescence (AID 1104); conditions: EGFR binding, higher = more signal;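 note: score merges 667 nm emission intensity with spot signal to noise over triplicate slides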
[8] = target: Follistatin-related protein 3 (Homo sapiens) (UniProt O95633); experiment: FSTL3 binders on small-molecule microarrays, primary screen, biochemical, small-molecule microarray, 635 nm fluorescence (AID 1105); conditions: FSTL3 binding, higher = more signal;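 note: score merges emission near 667 nm and signal to noise per printed spot across three slides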
[9] = target: Dickkopf-related protein 1 (Homo sapiens) (UniProt O94907); experiment: DKK1 binders on small-molecule microarrays, primary screen, biochemical, small-molecule microarray, 635 nm fluorescence scan (AID 1106); conditions: DKK1 binding, higher = more signal;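 note: score merges emission near 667 nm with signal to noise over three replicate slides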
[10] = system: Inhibin beta A chain (activin A); experiment: INHBA (activin A) binders on microarrays, primary screen, biochemical, small-molecule microarray, 635 nm fluorescence scan (AID 1107); conditions: small-molecule microarray binding, higher = more signal;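 note: mouse activin A protein probed at 4.33 µg/mL on printed slides; score merges bound-protein fluorescence near 667 nm with spot signal-to-noise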

Chain of Fibroblast growth factor 10 (Homo sapiens) (O15520 whole entry, looked up): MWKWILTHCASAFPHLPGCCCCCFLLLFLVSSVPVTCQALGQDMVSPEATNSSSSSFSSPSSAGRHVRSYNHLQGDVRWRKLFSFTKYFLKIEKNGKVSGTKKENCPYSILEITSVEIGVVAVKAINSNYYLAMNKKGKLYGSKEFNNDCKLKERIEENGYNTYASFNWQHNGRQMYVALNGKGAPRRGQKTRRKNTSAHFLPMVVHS
Chain of Dickkopf-related protein 1 (Homo sapiens) (O94907 whole entry, looked up): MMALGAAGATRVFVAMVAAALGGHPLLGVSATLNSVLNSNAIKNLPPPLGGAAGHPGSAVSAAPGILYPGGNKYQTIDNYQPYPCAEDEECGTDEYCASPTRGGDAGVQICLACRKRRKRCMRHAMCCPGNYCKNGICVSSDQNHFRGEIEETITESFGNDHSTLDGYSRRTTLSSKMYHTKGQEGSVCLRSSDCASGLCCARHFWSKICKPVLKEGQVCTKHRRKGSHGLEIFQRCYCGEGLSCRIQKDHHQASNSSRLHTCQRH
Chain of Follistatin-related protein 3 (Homo sapiens) (O95633 whole entry, looked up): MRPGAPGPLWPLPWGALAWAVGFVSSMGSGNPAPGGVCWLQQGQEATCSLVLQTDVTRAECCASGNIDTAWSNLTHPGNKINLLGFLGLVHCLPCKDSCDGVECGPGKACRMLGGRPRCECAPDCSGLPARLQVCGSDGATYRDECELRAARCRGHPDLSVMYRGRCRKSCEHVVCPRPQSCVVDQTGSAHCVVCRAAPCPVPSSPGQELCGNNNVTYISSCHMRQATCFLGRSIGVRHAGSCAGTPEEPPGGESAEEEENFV
Chain of Epidermal growth factor receptor (Homo sapiens) (P00533 whole entry, looked up): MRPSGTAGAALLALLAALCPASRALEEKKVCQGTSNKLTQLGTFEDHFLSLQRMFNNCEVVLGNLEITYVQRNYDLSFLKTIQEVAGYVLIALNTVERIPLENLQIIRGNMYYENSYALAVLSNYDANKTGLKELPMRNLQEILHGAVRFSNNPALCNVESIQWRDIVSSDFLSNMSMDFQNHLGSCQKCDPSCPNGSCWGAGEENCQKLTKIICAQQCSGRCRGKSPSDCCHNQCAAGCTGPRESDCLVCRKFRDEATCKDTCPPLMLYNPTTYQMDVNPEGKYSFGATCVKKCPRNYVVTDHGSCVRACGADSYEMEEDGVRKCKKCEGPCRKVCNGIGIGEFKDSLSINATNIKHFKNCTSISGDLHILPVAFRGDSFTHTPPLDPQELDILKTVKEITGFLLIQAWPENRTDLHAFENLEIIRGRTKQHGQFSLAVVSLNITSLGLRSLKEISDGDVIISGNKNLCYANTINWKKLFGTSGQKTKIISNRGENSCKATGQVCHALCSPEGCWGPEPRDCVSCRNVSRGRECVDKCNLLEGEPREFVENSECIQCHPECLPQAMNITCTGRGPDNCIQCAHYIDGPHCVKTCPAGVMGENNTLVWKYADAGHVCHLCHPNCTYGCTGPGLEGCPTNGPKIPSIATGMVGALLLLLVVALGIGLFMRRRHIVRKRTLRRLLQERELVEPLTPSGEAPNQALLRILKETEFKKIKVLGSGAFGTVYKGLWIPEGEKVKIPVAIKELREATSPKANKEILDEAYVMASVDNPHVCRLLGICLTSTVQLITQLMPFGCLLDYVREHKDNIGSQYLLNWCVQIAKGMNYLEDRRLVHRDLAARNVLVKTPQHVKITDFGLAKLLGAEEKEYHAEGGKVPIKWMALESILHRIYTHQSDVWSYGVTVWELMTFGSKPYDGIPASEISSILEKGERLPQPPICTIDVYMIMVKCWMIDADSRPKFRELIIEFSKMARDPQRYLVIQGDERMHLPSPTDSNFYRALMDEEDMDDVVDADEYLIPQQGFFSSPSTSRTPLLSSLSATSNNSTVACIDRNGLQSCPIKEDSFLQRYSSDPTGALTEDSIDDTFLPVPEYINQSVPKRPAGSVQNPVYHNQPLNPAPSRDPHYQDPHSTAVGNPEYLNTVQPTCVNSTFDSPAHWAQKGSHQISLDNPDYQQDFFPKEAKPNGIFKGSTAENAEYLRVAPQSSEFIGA

Row | Compound | composite z-score [1] | composite z-score [2] | composite z-score [3] | z-score [4] | composite z-score [5] | composite z-score [6] | composite z-score [7] | composite z-score [8] | composite z-score [9] | composite z-score [10]
1 | C=CCC(OC(C)=O)[C@@H]1[C@@H](N(Cc2cccc3ccccc23)C(=O)Cc2ccc(F)cc2)c2cc(OCCCO)ccc2N1C(=O)Cc1ccc2ccccc2c1 (stereo not given in full) | -0.182 | -0.0551 | 0.315 | -0.395 (inactive) | 0.2 | -0.236 | -0.285 | -0.0987 | -0.619 | 1.07
2 | COC(=O)[C@@]1(Cc2ccc(OC)cc2)[C@H]2c3cc(C(=O)N(C)C)n(CCc4ccc(OC)c(Br)c4)c3C[C@H]2CN1C(=O)c1ccccc1 | 0.843 | 1.98 | 1.47 | -1.13 (inactive) | 0.77 | 1.02 | -0.405 | 1.04 | -0.884 | 0.463
3 | CO[C@H]1COC(=O)[C@@H](OCc2ccccc2)C=C[C@H](C)[C@@H](OC)COC(=O)[C@H](OCc2ccccc2)C=C[C@@H]1C | -0.0155 | -0.46 | -0.984 | -1.8 (inactive) | 0.181 | -0.0762 | -0.207 | 0.172 | 0.123 | -0.381
4 | O=C(NCc1ccccc1)[C@@]1(CCS(=O)(=O)c2ccccc2)COC(c2ccc(OCCCO)cc2)=N1 | 1.41 | 0.933 | 1.47 | -0.969 (inactive) | 0.748 | 1.08 | -0.166 | 0.23 | -0.594 | 0.807
5 | COC(=O)c1c(CC[C@@H](CO)NC(=O)N[C@H](Cn2cc(-c3cncn3C)nn2)C(C)C)oc(C(C)=O)c1C(=O)OC | 0.844 | -0.203 | -0.342 | -1.93 (inactive) | 0.512 | 0.861 | 0.363 | 0.165 | 0.265 | -0.253
6 | CO[C@H]1COC(=O)CC=C[C@@H](C)COC(=O)[C@@H](C)NC(=O)CC=C[C@@H]1C | 1.35 | -0.954 | -1.84 | -2.81 (inactive) | 0.567 | 0.967 | 1.39 | 1.45 | 2.01 | -0.529
7 | Cc1ccccc1C(O)C1C=CC2C(=O)N(c3ccccc3)C(=O)C2N1Nc1ccc(C#N)cc1 (stereo not given) | 1.56 | 1.35 | 1.4 | 0.898 (inactive) | 1.16 | 1.3 | 0.832 | 1.05 | 0.311 | 0.958
8 | COCCOC(=O)N1C(=O)[C@@]2(c3cc(C#CCCO)ccc31)[C@H](c1ccc(O)cc1)N1[C@H](c3ccccc3)[C@H](c3ccccc3)OC(=O)[C@H]1[C@@H]2C(=O)Nc1nc2ccccc2s1 | 0.762 | -0.0965 | -0.148 | -1.13 (inactive) | 1.33 | 1.32 | 0.562 | 1.44 | 0.685 | 0.364
9 | CCCNC(=O)[C@@H]1c2ccccc2C(=O)N(C2CCCCC2)[C@H]1c1ccc(CO)cc1 | 0.941 | 0.331 | 0.533 | -0.618 (inactive) | 0.965 | 1.3 | 0.432 | 0.958 | 0.315 | 0.397
10 | CN1C(=O)C2C=CC(C(O)c3ccc(N(C)C)cc3)N(Nc3ccc([N+](=O)[O-])cc3[N+](=O)[O-])C2C1=O (stereo not given) | 1.27 | 1.17 | 0.33 | 1.16 (inactive) | 0.887 | 1.2 | 0.737 | 1.2 | 0.137 | 1.49
11 | O=C(CS)NCCCCCNC(=O)[C@H]1C[C@H]2C(=O)N3CCC[C@H]3C(=O)N2[C@H]1c1ccc(O)cc1 | 0.203 | -0.18 | -0.196 | -1.45 (inactive) | -0.0763 | -1.07 | 0.392 | -0.47 | 0.844 | 0.594
12 | NC(=O)[C@H]1[C@@H]2C(=O)O[C@@H](c3ccccc3)[C@@H](c3ccccc3)N2[C@@H](c2ccc(O)cc2)[C@]12C(=O)Nc1ccc(C#CCCO)cc12 | 1.61 | -0.0626 | 0.604 | -0.205 (inactive) | -0.187 | -1.6 | -1.52 | -0.681 | -0.889 | -0.142
13 | C=C(CCCC)/C(=C/C[C@H](OC(=O)c1ccncc1)c1cccc(OCCO)c1)c1cc(C(=O)OC)ccc1OC | 0.169 | -0.166 | -0.0107 | -1.37 (inactive) | 1.04 | 0.174 | -0.218 | 0.611 | 0.347 | 0.868
14 | CC/C=C/C(=O)N(C[C@@H]1CCCO1)[C@@H]1CC(C(=O)NCCO)=C[C@H](Oc2c(I)cc(CO)cc2OC)[C@H]1O | -0.251 | -0.154 | -0.162 | -1.44 (inactive) | 0.541 | -0.208 | 0.0798 | -0.434 | 0.554 | 0.0756
15 | CCCCO[C@H]1C[C@H]2C(Br)=C[C@@]1(CO)C(=O)[C@]21CO1 | -0.145 | -0.482 | -1.04 | -1.53 (inactive) | 0.136 | -0.243 | 0.156 | 0.184 | 0.308 | 0.363
16 | CN(C)CCCC[C@@H]1NC(=O)[C@@H]2C[C@H](C(=O)NCCCCCNC(=O)CS)[C@H](c3ccc(O)cc3)N2C1=O | 1.19 | 0.0418 | -0.109 | -0.812 (inactive) | 1.11 | 0.667 | 0.0635 | 1.18 | 1.81 | 0.687
17 | C=C(/C(=C/C[C@@H](OC(=O)c1ccncc1)c1ccc(CO)o1)c1cnc2ccccc2c1)C(C)C | 0.885 | 0.138 | -0.157 | 0.168 (inactive) | 1.06 | 1.29 | 0.623 | 1.43 | 0.574 | 1.58

Row | Compound | composite z-score [1] | composite z-score [2] | composite z-score [3] | z-score [4] | composite z-score [5] | composite z-score [6] | composite z-score [7] | composite z-score [8] | composite z-score [9] | composite z-score [10]
18 | CO[C@@H]1COC(=O)[C@H](C)NC(=O)CC=C[C@@H](C)[C@H](NS(=O)(=O)c2ccc(C)cc2)COC(=O)CC=C[C@@H]1C | -0.876 | -0.435 | -0.505 | -0.373 (inactive) | 0.0743 | -0.11 | 0.286 | -0.0201 | 0.0647 | -0.204
19 | COc1ccc(-c2cc3c(c(-c4ccccc4)n2)[Si](C(C)C)(C(C)C)O[C@H]3c2ccccc2)cn1 | -0.309 | -0.0513 | -0.131 | 0.96 (inactive) | 0.22 | 0.176 | 0.0928 | 0.352 | 0.0263 | 0.605
20 | CO[C@H]1O[C@H](CO)[C@@H](OC(=O)Nc2ccccc2)[C@H](OC(=O)Nc2ccc3c(c2)OCO3)[C@@H]1OC(=O)Nc1ccc2c(c1)OCO2 | 1.51 | 0.355 | 0.749 | -0.368 (inactive) | 0.183 | 1.19 | -0.374 | 0.558 | 0.355 | 0.794
21 | O=C(NCC(O)CO)[C@]1(Cc2ccccc2)N=C(c2ccc(OCCCO)cc2)O[C@@H]1c1ccccc1 (stereo not given in full) | 1.51 | 1 | 0.955 | -1.47 (inactive) | -0.23 | -0.0255 | -1.25 | -0.376 | -0.197 | 0.148
22 | O=C1C2C=CC(C(O)C(c3ccccc3)c3ccccc3)N(Nc3ccc([N+](=O)[O-])cc3)C2C(=O)N1c1ccccc1 (stereo not given) | 0.375 | 0.569 | 0.767 | 0.597 (inactive) | 1.04 | 1.32 | 0.66 | 0.955 | 0.331 | 0.814
23 | COCCOC(=O)N1C(=O)[C@@]2(c3cc(C#CCNC(N)=O)ccc31)[C@H](c1ccccc1OCCO)N1[C@H](c3ccccc3)[C@H](c3ccccc3)OC(=O)[C@H]1[C@@H]2C(=O)NC[C@H](O)c1ccccc1 | 1.08 | 0.0288 | 0.352 | 0.408 (inactive) | 1.18 | 0.618 | 0.134 | 1 | 0.117 | 0.203
24 | COCCCNC(=O)[C@@]1(c2ccc([N+](=O)[O-])cc2)CC(=O)N(C2CCCCC2)[C@@H]1c1ccc(CO)cc1 | -0.463 | -0.86 | -0.67 | -0.748 (inactive) | 0.316 | 0.296 | -0.0545 | -0.186 | -0.296 | -0.395
25 | CO[C@@H]1COC(=O)[C@H](COCc2ccccc2)NC(=O)CC=C[C@@H](C)[C@H](OC)COC(=O)[C@H](COCc2ccccc2)NC(=O)CC=C[C@H]1C | -0.23 | -0.466 | -0.942 | -0.923 (inactive) | 0.168 | 0.376 | 0.48 | 0.424 | 0.96 | 1.51
26 | C=CCC1=C[C@H]2[C@H]([C@@H]3C=C[C@]2(CC=C)C(=O)[C@]32CO2)[C@@]2(CO2)C1=O | 1.29 | -0.354 | -0.69 | -0.414 (inactive) | 1.14 | -0.0104 | 1.58 | 1.31 | 1.8 | 1.9
27 | N#Cc1ccc(NN2C(C(O)CCc3ccccc3)C=CC3C(=O)N(c4ccccc4)C(=O)C32)cc1 (stereo not given) | 0.712 | 1.18 | 1.11 | -0.474 (inactive) | 0.25 | 0.767 | -0.164 | 0.228 | 0.0048 | 1.02
28 | [N-]=[N+]=NCc1ccccc1C[C@]1(C(N)=O)N=C(c2ccc(OCCCO)cc2)O[C@H]1c1ccccc1CN=[N+]=[N-] | 1.49 | 1.51 | 1.29 | -1.63 (inactive) | 0.72 | 0.265 | -0.37 | 0.186 | -0.9 | 1.41
29 | C[C@@H]1CC[C@H]2C(=O)N3CCC[C@H]3C(=O)N2[C@H]1c1ccc(Br)cc1 | 0.654 | -0.178 | -0.439 | -0.931 (inactive) | 0.125 | 0.267 | 0.0436 | 0.0529 | 0.526 | 0.38
30 | C=CCN(C(=O)C1N(c2ccc(CCO)cc2)C(=O)C2C(C(=O)O)C3C=CC21O3)C(C)(C)C (stereo not given) | 1.86 | -0.214 | 1.24 | -1.32 (inactive) | -1.86 | -0.723 | -3.08 | -2.73 | -4.35 | -1.06
31 | C[C@H]1C2[C@H](Cc3ccccc3)NC(=O)[C@]23C(=O)N[C@H](Cc2ccccc2)C(=O)N[C@@H](Cc2ccccc2)C(=O)NC/C=C\C/C=C/C3[C@@H]2O[C@]12C (stereo not given in full) | 0.0468 | -0.315 | -0.202 | -0.148 (inactive) | 0.345 | -0.256 | -0.228 | 0.223 | 0.409 | 1.16
32 | C=CCNC(=O)[C@H]1[C@@H]2C(=O)O[C@@H](c3ccccc3)[C@@H](c3ccccc3)N2[C@@H](c2ccccc2OCCO)[C@]12C(=O)N(C(=O)OCCOC)c1ccc(C#CCC(C(=O)OC)C(=O)OC)cc12 | 1.1 | 0.572 | 0.155 | -1.69 (inactive) | 0.541 | 1.29 | 0.328 | 0.919 | 0.271 | 0.641
33 | C=C(COC)C(=O)CC[C@H](OC(=O)c1ccccc1-c1ccccc1C(=O)O)c1cccc(OCCO)c1 | 1.74 | -0.0615 | -0.462 | -3.03 (inactive) | 1.71 | 0.829 | 0.397 | 1.33 | 1.94 | 1.01
